# Measured values as given in the supplement of paper PMC10941209.
# A number with no mark means an inactive call.
# Test system: Toxoplasma gondii RH 2F1 tachyzoites (intracellular in HFF)
# Assay: parasite survival relative to DMSO control; higher = less antiparasitic activity, active = 20 or less
# Conditions: 1 µM; 72 h
# In short: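 Parasite survival was taken as the CPRG signal relative to DMSO-treated infected wells, given as a percentage. To obtain it, HFF cells (5 × 10^3 cells/well, 96-well plates) were infected for 3 h in D2 medium with 5 × 10^3 β-galactosidase-expressing Toxoplasma gondii RH-2F1 tachyzoites, then exposed to compound at 1 μM for 72 h at 37°C in 5% CO2. Absorbance at 570 nm was measured 30 min after CPRG was added to lysed cells, and 2 or more biological replicates were run.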
row,SMILES,parasite survival
1,O=C(O)CCNC(=O)c1ccccc1,50.8%
2,O=C(O)COc1cccc2c1CC[C@](O)(COC(=O)N(c1ccccc1)c1ccccc1)C2,76.3%
3,CC1(C)C[C@H]1C(=O)N/C(=C\CCCCSC[C@@H](N)C(=O)O)C(=O)O,94.5%
4,Cc1onc(-c2ccccc2Cl)c1C(=O)N[C@@H]1C(=O)N2[C@@H]1SC(C)(C)[C@@H]2C(=O)O,50.5%
5,Nc1nc(N)c2c(Sc3ccccc3)cccc2n1,11.4% (active)
6,CC(=O)NC[C@H]1CN(c2ccc(N3CCSCC3)c(F)c2)C(=O)O1,44%
7,CC(C)(C)c1ccc(Oc2ccc(N)cc2)cc1,81.4%
8,Cc1nc2ccc(Oc3ccccc3)cc2c2c1CCN2CCc1ccccc1,8.56% (active)
9,Nc1c(C(=O)NCc2ccco2)c2nc3ccccc3nc2n1CCN1CCCCC1,37%
10,CCCCc1ccc(C(=O)O)nc1,54.6%
11,O=c1nc(N2CCN(CC3CCCCC3)CC2)sc2c([N+](=O)[O-])cc(C(F)(F)F)cc12,43.6%
12,Nc1nc(-c2ccccc2)nc2[nH]nc(Nc3ccc(C(F)(F)F)cc3)c12,35.1%
13,CC(C)n1cnc2c(NCc3ccccc3)nc(NCc3ccccc3)nc21,39.1%
14,CN(O)C(=O)c1cc2c(CN3CCC[C@H]3C(N)=O)cn(Cc3ccc(F)cc3)c2cn1,76.7%
15,C[C@H](NC(=O)C(=O)Nc1ccccc1C(C)(C)C)C(=O)N[C@@H](CC(=O)O)C(=O)COc1c(F)c(F)cc(F)c1F,6% (active)
16,CC[N+]1(C/C2=C/CCCCCC2)CCC(NC(=O)C2c3cc(Cl)ccc3Oc3ccc(Cl)cc32)CC1 (stereo not given),59.8%
17,CCOc1ccc(C(=O)NCCc2ccccc2)cc1,60.8%
18,CC(=O)N1c2ccccc2NC2=C(C(=O)CC(C)(C)C2)C1c1ccc(OCc2ccccc2)cc1 (stereo not given),46.7%
19,COc1cc2c(O)c3c(c(-c4ccc5c(c4)OCO5)c2cc1OC)C(=O)OC3,46.1%
20,CCCCCCCCCN1C[C@@H](O)[C@H](O)[C@@H](O)[C@@H]1CO,56.8%

row,SMILES,parasite survival
1,C[C@@H](O)[C@H](N)C(=O)NS(=O)(=O)c1cccc(-c2ccc3[nH]ncc3c2)c1,40.1%
2,NC1C2CC3CC(C2)CC1C3 (stereo not given),68.3%
3,NC1(C(=O)O)CCP(=O)(O)CC1 (stereo not given),77.4%
4,NC(=O)c1ccc(I)c([N+](=O)[O-])c1,59.1%
5,C[C@H](NC(CC(=O)c1ccccc1C(F)(F)F)C(=O)O)c1ccccc1 (stereo not given in full),63%
6,Cc1c(N)cccc1Cn1ccc(OCCc2cccs2)cc1=O,48.8%
7,N#Cc1c(F)c(Cl)c(NCc2ccccc2)c(C#N)c1F,31.9%
8,Fc1cccc(Cl)c1C1CC(c2ccc(Cl)cc2)Nc2nnnn21 (stereo not given),79.9%
9,OC(Cn1cncn1)(Cn1cncn1)c1ccc(F)cc1F,46%
10,CCOC(=O)/C=C/[C@H](C[C@@H]1CCNC1=O)NC(=O)[C@@H](CC(=O)[C@@H](NC(=O)c1cc(C)on1)C(C)C)Cc1ccc(F)cc1,48.2%
11,COc1ccc(C(C)(C)C)cc1NC(=O)C(=O)c1ccc(OCCN2CCOCC2)c2ccccc12,45.8%
12,CCCCCCCc1[nH]c2ccccc2c(=O)c1O,49%
13,CCc1oc2ccccc2c1C(=O)c1ccc(O)cc1,29.1%
14,CNCC(=O)OCc1cccnc1N(C)C(=O)OC(C)[n+]1cnn(C[C@](O)(c2cc(F)ccc2F)[C@@H](C)c2nc(-c3ccc(C#N)cc3)cs2)c1 (stereo not given in full),35.6%
15,Nc1nc(F)nc2c1ncn2[C@H]1O[C@@H](CO)[C@H](O)[C@@H]1O,30%
16,O=C(O)c1sccc1S(=O)(=O)n1ccc2cc(Br)ccc21,66.8%
17,N#Cc1cc([N+](=O)[O-])ccc1Oc1ccccc1Cl,69%
18,O=C(NCc1ccccc1Cl)c1cnc2ccccc2n1,45.6%
19,COc1ccc(C2CNC(=O)C2)cc1OC1CCCC1 (stereo not given),69.8%
20,O=c1cc(Nc2ccc3ccccc3c2)[nH]c(=O)[nH]1,53.3%
